Measured values reported in PubChem BioAssay (NCATS).
Inconclusive results are not listed. The source made the active and inactive calls. Unless noted, calls follow the shape of the dose curve; as a rule, active = well fitted curve in either direction with a large enough effect (not every such curve was filed as active); inconclusive = small, poorly fitted or top-dose-only effect, or another doubt; inactive = flat fitted curve, though single readings scatter.

Legend:
[1] = molecular target: Lysosomal acid glucosylceramidase (Homo sapiens) (UniProt P04062); assay: Glucocerebrosidase-p2 (AID 348; in the data active = potency below about 10 µM; also: potency is read from the fitted curve at half-maximal effect); settings: purified GBA, blue fluorogenic substrate, 40 min
Lysosomal acid glucosylceramidase (Homo sapiens), sequence (P04062 whole entry, looked up): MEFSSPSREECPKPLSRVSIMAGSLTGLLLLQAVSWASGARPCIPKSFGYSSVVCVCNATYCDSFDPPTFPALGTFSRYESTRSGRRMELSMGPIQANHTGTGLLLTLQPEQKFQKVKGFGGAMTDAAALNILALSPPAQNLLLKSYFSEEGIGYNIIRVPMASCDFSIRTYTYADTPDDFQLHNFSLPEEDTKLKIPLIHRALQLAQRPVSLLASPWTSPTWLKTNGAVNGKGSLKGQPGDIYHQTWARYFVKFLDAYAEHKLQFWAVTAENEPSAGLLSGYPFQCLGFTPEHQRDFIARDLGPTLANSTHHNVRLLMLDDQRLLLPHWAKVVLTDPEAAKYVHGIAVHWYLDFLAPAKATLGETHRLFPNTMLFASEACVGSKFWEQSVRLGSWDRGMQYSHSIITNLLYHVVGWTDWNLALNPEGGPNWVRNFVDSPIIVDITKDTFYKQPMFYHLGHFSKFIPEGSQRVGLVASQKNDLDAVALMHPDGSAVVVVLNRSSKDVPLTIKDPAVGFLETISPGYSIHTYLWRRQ
Method in brief: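 Normal human glucocerebrosidase (0.2 nM) with blue fluorogenic substrate (80 uM final) in citrate/phosphate pH 5.9 with 10mM sodium taurocholate, 0.01% tween-20; 40 min RT, NaOH/glycine stop; fluorescence Ex 365/Em 440; AC50 from a titration from 0.6 nM upwards.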

[2] = AP1 Signaling Pathway (AID 357); settings: ME-180 AP-1-bla reporter, EGF-induced, beta-lactamase ratio, 5 h; at 7.69 µM (top of the series) unless noted; also: % is scaled to controls: 0 for no effect and ±100 for the full control effect
Method in brief: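 ME-180 cells with beta-lactamase reporter under AP-1 response element, stimulated with EC50 EGF; compounds tested in titration series, 5 h at 37 °C. CCF4 substrate added 2.5 h at room temperature; 460/530 nm emission ratio gave %activity and AC50.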

[3] = molecular target: Cytochrome P450 1A2 (Homo sapiens) (UniProt P05177); assay: p450-cyp1a2 (AID 410; calls by dose curve; also: potency is read from the fitted curve at half-maximal effect;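 as to activity change, negative = inhibition: -100% = full effect of reference inhibitor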); settings: recombinant CYP1A2, luciferin-ME demethylation, luminescence; series mostly up to 11.4 µM
Cytochrome P450 1A2 (Homo sapiens), sequence (P05177 whole entry, looked up): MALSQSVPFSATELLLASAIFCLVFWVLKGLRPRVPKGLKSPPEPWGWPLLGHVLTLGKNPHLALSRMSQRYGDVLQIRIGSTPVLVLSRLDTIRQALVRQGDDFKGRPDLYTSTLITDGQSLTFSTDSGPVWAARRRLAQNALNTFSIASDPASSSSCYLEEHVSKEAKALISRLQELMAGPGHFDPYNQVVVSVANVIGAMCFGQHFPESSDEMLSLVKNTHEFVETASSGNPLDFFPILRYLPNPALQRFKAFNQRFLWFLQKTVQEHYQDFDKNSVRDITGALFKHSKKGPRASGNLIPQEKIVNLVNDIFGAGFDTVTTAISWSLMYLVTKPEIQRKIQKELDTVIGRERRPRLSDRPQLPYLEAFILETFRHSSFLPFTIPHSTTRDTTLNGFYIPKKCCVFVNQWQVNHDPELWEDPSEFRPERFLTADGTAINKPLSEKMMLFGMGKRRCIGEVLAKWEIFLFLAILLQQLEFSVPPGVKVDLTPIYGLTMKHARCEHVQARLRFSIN
Method in brief: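 Read-out is luminescence from luciferin produced by CYP1A2 demethylation of Luciferin-ME (100uM, at Km). Detection reagent stopped the 60 min NADPH-dependent reaction; signals were normalized to 57 uM furafylline.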

[4] = NFAT Signaling Pathway (AID 444); settings: Jurkat NFAT-bla M1, carbachol, beta-lactamase ratio, 5 h; at 7.69 µM (top of the series) unless noted;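 also: carbachol stimulus at about its EC50 of 1 µM final; % is scaled to controls: 0 for no effect and ±100 for the full control effect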
Method in brief: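 Jurkat cells carrying an NFAT-driven β-lactamase reporter and co-transfected muscarinic M1 receptor were treated with compound plus carbachol (1 uM final, an EC50 level) for 5 h at 37 °C. CCF4 loading followed for 1 h at RT; 460/530 nm ratio gave %activity.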

[5] = Stat Signaling Pathway (AID 446); settings: ME-180 SIE beta-lactamase reporter, IL-6 stimulated, 5 h; at 7.69 µM (top of the series) unless noted;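 also: ME-180 cervical cancer cells given 40 pM IL-6 alongside compound; SIE-controlled beta-lactamase reporter measured as 460/530 nm FRET emission ratio; % is scaled to controls: 0 for no effect and ±100 for the full control effect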
Method in brief: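 Emission at 460 and 530 nm (excitation 405 nm) reports SIE-controlled beta-lactamase in ME-180 cells. Cells received compound with 40 pM IL-6 for 5 hrs at 37 C; data scaled between 300 pM IL-6 and 125 nM JAK-inhibitor controls.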

[6] = molecular target: Glucocorticoid receptor (Homo sapiens) (UniProt P04150); assay: GR-GFP Redistribution (AID 450;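 active = compounds whose dose series gives a full or clear partial fitted curve of increased nuclear translocation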; also: potency is read from the fitted curve at half-maximal effect); settings: U2OS GR-GFP nuclear translocation, laser cytometry, 2 h
Glucocorticoid receptor (Homo sapiens), sequence (P04150 whole entry, looked up, the tested form may be a part): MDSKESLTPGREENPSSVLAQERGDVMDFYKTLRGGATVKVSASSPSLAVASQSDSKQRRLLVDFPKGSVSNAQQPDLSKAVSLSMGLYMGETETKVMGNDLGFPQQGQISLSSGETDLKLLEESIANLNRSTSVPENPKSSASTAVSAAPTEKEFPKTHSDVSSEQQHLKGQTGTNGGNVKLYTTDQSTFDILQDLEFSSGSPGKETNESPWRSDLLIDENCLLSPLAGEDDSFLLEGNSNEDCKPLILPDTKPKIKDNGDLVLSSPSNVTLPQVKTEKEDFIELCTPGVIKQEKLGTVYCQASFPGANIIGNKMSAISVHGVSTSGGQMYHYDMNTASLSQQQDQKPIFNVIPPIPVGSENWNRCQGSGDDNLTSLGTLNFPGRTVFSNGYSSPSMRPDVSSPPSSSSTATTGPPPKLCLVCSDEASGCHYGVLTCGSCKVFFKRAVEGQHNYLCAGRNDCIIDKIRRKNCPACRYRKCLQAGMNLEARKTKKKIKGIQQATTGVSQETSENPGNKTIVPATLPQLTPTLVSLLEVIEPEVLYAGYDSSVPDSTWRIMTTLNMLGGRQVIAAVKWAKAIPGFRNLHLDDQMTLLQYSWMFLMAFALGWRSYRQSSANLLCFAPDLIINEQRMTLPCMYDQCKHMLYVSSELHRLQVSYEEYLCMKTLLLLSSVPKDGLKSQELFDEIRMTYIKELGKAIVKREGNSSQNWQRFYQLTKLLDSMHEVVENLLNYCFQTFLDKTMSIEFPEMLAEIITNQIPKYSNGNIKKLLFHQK

[7] = molecular target: Glucocorticoid receptor (Homo sapiens) (UniProt P04150); assay: GR-EFC Redistribution (AID 451; calls by dose curve; also: potency is read from the fitted curve at half-maximal effect); settings: CHO-K1 GR-EFC translocation, beta-gal luminescence, 2 h
Method in brief: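 CHO-K1 cells stably expressing nuclear-localized β-gal enzyme acceptor and GR fused C-terminally to the enzyme donor fragment; ligand-driven nuclear translocation restores β-gal by complementation. Compounds titrated up to 46 uM final, 2 h at 37 °C; luminescence read.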

[8] = molecular target: Mitogen-activated protein kinase 10 (Mus musculus) (UniProt Q61831); assay: JNK3 AlphaScreen Assay (AID 530); settings: JNK3 lysate, c-Jun phosphorylation; series mostly up to 11.4 µM;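 also: kinase came from lysate of stimulated human HepG2 cells; signal reports phosphorylation of biotinylated GST-cJun 1-79 at Ser73 with 10 µM ATP; % is scaled to controls: 0 for no effect and ±100 for the full control effect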
Method in brief: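 Biotinylated GST-cJun(1-79) served as substrate for JNK3 in HepG2 lysates stimulated with IL-1beta and TNF-alpha. ATP was 10 uM final, pH 7.6. Ser73 phosphorylation was quantified by AlphaScreen (680 nm excitation).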

[9] = molecular target: Cytochrome P450 3A4 (Homo sapiens) (UniProt P08684); assay: qHTS Assay for Inhibitors and Substrates of Cytochrome P450 3A4 (AID 884; active = well fitted curve in the direction sought with a large enough effect; an effect the other way counts as inactive or inconclusive; also: nearly all actives have a fitted effect of over 50% in size; also: potency is read from the fitted curve at half-maximal effect); settings: recombinant CYP3A4, Luciferin-PPXE luminescence; series mostly up to 57.1 µM
Cytochrome P450 3A4 (Homo sapiens), sequence (P08684 whole entry, looked up): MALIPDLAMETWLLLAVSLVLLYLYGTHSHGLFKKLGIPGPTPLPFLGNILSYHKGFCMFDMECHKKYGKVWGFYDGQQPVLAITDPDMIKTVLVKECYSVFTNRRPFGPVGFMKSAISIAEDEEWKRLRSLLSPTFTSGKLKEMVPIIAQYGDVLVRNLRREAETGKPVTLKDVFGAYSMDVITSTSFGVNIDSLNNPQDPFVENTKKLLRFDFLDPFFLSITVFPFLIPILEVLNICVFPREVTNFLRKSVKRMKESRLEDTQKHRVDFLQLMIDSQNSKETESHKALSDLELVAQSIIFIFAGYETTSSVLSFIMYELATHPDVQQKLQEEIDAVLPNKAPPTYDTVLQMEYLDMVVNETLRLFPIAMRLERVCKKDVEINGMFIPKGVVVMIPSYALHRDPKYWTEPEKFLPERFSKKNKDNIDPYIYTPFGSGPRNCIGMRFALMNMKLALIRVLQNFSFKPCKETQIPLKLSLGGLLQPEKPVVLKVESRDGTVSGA
Method in brief: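 Luminescent readout of luciferin produced by CYP3A4 (20 nM) dealkylation of Luciferin-PPXE, 25 uM (its KM). NADPH-driven reaction ran 60 min at RT after 10 min compound preincubation; data scaled to 57 uM ketoconazole as 100% inhibition.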

[10] = molecular target: Cytochrome P450 3A4 (Homo sapiens) (UniProt P08684); assay: qHTS Assay for Activators of Cytochrome P450 3A4 (AID 885; active = well fitted curve in the direction sought with a large enough effect; an effect the other way counts as inactive or inconclusive; also: nearly all actives have a fitted effect of over 65% in size; also: potency is read from the fitted curve at half-maximal effect); settings: recombinant CYP3A4, Luciferin-PPXE luminescence, 60 min; series mostly up to 11.4 µM
Method in brief: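 Activators are scored by enhanced luminescence from CYP3A4 conversion of luciferin-PPXE (25uM, equal to KM) to luciferin, after 60 min at RT with an NADPH-regenerating system.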

[11] = Confirmation and Secondary Assay for Modulators of Hemoglobin Beta Chain Splicing at IVS2 654 locus (AID 910; active = well fitted curve in the direction sought with a large enough effect; an effect the other way counts as inactive or inconclusive;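 also: per-well total GFP intensity by laser scanning cytometry after 2-day treatment; % of control where 0% means no effect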); settings: HeLa EGFP-654 splicing reporter, GFP fluorescence, 48 h; series mostly up to 38.3 µM
Method in brief: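 HeLa cells stably carrying EGFP interrupted by mutant beta-globin IVS2-654 intron (CMV-driven) were treated with compound for 2 days at 37C; corrected splicing was scored as total peak GFP intensity per well (488 nm excitation, 500-520 nm emission).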

[12] = qHTS Assay for Identification of Small Molecule Agonists for Hypoxia Response Element Signaling Pathway (AID 914; active = well fitted activation curve with a large enough effect in the signal ratio, with a control signal flat, not every such curve was filed as active; the % refers to the signal ratio; also: % of control where 0% means no effect); settings: ME-180 (cervical carcinoma) HRE-bla reporter, beta-lactamase ratio, CoCl2, 17 h; activation: active compounds read high
Method in brief: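 qHTS titration; ME-180 HRE-bla cells; EC50 CoCl2 co-treatment, 17 h at 37 degrees Celsius; CCF4 dye, ex 405nm, em 460nm and 530nm; %Activity from ratio; AC50.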

[13] = molecular target: 3',5'-cyclic-AMP phosphodiesterase 4B (Homo sapiens) (UniProt Q07343); assay: qHTS Assay for Inhibitors of PDE-IV (AID 607; active = well fitted activation curve with a large enough effect in the main read-out, with a control signal flat, not every such curve was filed as active; also: % of control where 0% means no effect); settings: HEK293 ACTOne CNG channel cells, membrane potential fluorescence; series mostly up to 22.9 µM
3',5'-cyclic-AMP phosphodiesterase 4B (Homo sapiens), sequence (Q07343 whole entry, looked up): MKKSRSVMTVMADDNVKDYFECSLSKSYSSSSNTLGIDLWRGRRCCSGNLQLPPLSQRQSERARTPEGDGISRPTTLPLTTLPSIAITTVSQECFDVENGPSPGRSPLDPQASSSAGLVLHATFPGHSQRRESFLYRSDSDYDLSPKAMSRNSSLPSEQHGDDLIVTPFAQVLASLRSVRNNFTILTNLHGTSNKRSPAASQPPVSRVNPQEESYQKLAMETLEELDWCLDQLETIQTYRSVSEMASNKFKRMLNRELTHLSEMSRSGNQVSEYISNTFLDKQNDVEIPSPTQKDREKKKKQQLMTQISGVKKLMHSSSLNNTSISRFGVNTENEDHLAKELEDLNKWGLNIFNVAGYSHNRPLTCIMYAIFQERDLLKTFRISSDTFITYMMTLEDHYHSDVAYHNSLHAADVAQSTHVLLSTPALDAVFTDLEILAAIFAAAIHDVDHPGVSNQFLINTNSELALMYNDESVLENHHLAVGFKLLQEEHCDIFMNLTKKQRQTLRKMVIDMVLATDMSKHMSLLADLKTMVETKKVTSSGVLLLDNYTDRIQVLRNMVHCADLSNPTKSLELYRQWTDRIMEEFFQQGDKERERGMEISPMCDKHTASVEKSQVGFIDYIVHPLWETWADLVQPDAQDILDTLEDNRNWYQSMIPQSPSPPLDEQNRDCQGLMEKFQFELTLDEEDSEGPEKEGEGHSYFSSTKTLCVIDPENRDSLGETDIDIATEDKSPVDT
Method in brief: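 The readout is membrane depolarisation from a cAMP-sensing CNG channel, detected with a potential dye at ex 535/em 590. Cells were HEK293-derived (endogenous PDE-IV) at 1000 cells/well, titrated up to 22.9 uM final.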

[14] = molecular target: Cytochrome P450 2D6 (Homo sapiens) (UniProt P10635); assay: qHTS Assay for Inhibitors and Substrates of Cytochrome P450 2D6 (AID 891; active = well fitted curve in the direction sought with a large enough effect; an effect the other way counts as inactive or inconclusive; also: potency is read from the fitted curve at half-maximal effect; nearly all actives have a fitted effect of over 60% in size); settings: recombinant CYP2D6, luciferin-ME EGE luminescence; series mostly up to 11.4 µM
Cytochrome P450 2D6 (Homo sapiens), sequence (P10635 whole entry, looked up): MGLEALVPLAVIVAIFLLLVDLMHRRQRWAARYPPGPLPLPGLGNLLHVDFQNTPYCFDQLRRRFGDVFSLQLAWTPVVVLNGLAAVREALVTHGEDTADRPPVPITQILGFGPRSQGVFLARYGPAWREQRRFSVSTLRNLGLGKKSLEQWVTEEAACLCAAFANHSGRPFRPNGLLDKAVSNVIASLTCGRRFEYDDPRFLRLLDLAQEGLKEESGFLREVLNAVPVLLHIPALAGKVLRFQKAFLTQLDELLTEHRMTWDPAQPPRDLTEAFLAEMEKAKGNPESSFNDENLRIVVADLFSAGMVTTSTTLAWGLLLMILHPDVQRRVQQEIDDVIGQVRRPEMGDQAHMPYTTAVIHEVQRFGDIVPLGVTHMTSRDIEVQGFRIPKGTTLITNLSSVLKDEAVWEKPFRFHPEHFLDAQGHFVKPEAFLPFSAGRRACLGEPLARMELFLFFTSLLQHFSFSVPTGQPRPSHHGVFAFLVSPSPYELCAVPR
Method in brief: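 Luminescent read-out of luciferin formed by 5 nM human CYP2D6 demethylating 30 uM Luciferin-ME EGE (Km level) over 60 min at room temperature after NADPH regeneration addition. Data normalized to full inhibition by 1.43 uM quinidine.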

[15] = molecular target: Cytochrome P450 2C19 (Homo sapiens) (UniProt P33261); assay: qHTS Assay for Inhibitors and Substrates of Cytochrome P450 2C19 (AID 899; active = well fitted curve in the direction sought with a large enough effect; an effect the other way counts as inactive or inconclusive; also: nearly all actives have a fitted effect of over 60% in size; also: potency is read from the fitted curve at half-maximal effect); settings: recombinant CYP2C19, luciferin-H EGE luminescence; series mostly up to 11.4 µM
Cytochrome P450 2C19 (Homo sapiens), sequence (P33261 whole entry, looked up): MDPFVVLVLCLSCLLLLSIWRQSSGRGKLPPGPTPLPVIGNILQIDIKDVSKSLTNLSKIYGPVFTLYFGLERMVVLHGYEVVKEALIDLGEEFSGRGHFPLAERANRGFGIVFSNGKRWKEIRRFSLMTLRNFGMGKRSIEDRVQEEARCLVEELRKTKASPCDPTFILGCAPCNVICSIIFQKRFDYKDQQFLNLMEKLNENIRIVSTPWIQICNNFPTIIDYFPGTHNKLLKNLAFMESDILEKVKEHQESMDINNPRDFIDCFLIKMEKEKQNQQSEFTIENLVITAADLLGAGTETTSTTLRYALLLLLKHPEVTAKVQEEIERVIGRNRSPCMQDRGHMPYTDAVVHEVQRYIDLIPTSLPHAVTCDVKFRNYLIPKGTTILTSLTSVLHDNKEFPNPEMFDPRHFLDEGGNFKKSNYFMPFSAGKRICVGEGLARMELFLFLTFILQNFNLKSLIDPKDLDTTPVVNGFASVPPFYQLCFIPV
Method in brief: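 In 50mM KPO4, the reaction held 5nM enzyme and KM-level (10uM) Luciferin-H EGE; it ran 60 min at 37C after NADPH regeneration and a 10 min compound preincubation. Luminescence values were scaled to 57uM ketoconazole as complete inhibition.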

[16] = molecular target: Cytochrome P450 2C9 (Homo sapiens) (UniProt P11712); assay: qHTS Assay for Inhibitors and Substrates of Cytochrome P450 2C9 (AID 883; active = well fitted curve in the direction sought with a large enough effect; an effect the other way counts as inactive or inconclusive; also: potency is read from the fitted curve at half-maximal effect; nearly all actives have a fitted effect of over 60% in size); settings: recombinant CYP2C9, luciferin-H luminescence, 60 min; series mostly up to 11.4 µM
Cytochrome P450 2C9 (Homo sapiens), sequence (P11712 whole entry, looked up): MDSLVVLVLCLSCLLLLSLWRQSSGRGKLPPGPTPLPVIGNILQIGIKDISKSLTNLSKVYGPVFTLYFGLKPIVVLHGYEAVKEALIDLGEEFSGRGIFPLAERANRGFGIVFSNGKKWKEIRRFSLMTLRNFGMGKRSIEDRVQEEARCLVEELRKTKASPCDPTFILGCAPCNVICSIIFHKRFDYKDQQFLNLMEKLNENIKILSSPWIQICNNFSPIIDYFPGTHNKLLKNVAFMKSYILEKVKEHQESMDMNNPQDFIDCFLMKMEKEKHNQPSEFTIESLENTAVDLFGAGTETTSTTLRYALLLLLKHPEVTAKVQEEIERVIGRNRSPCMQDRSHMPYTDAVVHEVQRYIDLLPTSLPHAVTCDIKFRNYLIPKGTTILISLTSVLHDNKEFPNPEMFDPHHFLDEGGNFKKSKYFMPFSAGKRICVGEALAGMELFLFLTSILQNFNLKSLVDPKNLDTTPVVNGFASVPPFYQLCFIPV
Method in brief: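 CYP2C9 deoxyluciferin hydroxylation, 37C, 60 min with NADPH regeneration; 10nM enzyme, 100uM Luciferin-H (KM). Glo detection reagent stopped reaction; luminescence normalized to sulphaphenazole (57uM) full inhibition.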

CC(=O)OCC(=O)[C@]12OC(C)(C)O[C@@H]1C[C@H]1[C@H]3CC=C4C[C@@H](O)CC[C@]4(C)[C@H]3CC[C@]12C
active: Potency [10] 3.16 µM
inactive: Potency [1] > 11.4 µM | activity change, negative = inhibition [2] 8.77% | Potency [3] | activity change, negative = inhibition [4] -9.45% | activity, negative = inhibition [5] 5.43% | Potency [6] > 46 µM | Potency [7] > 9.22 µM | Potency [8] | activity change, negative = inhibition [9] 69.9% [at 11.4 µM]

CN(C)C(=O)c1ccc(-c2nc(Nc3ccc(F)cc3)c3ccccc3n2)cc1
active: Potency [3] 3.98 µM
inactive: Potency [1] > 11.4 µM | activity change, negative = inhibition [2] -18.3% | activity change, negative = inhibition [4] 1.18% | activity, negative = inhibition [5] -8.08% | Potency [6] > 46 µM | Potency [7] > 46 µM | Potency [8] | Potency [10] | outcome [11] | activation [12] 14.9%

C[C@@H]1NCC[C@H](CC(=O)O)[C@H]1CC(=O)O
inactive: Potency [1] > 11.4 µM | activity change, negative = inhibition [2] 8.61% | Potency [3] | activity change, negative = inhibition [4] -12% | activity, negative = inhibition [5] 8.09% | Potency [6] > 46 µM | Potency [7] > 9.22 µM | Potency [8] | Potency [13] | activation [12] 3.32%

O=C(O)NCc1ccccc1 (tested in a mixture with another compound)
inactive: Potency [1] > 11.4 µM | activity change, negative = inhibition [2] 4.23% | activity change, negative = inhibition [4] -18.9% | activity, negative = inhibition [5] 1.18% | Potency [6] > 46 µM | Potency [7] > 9.22 µM | Potency [8] | activation [12] 1.79%
active: Potency [3] 3.16 µM | Potency [14] 3.98 µM

O=[N+]([O-])c1ccc2c(c1)S(=O)c1ccccc1-2 (configuration not stated)
active: Potency [3] 0.2 µM
inactive: Potency [1] > 11.4 µM | activity change, negative = inhibition [2] 11.5% | activity change, negative = inhibition [4] 10.5% | activity, negative = inhibition [5] -13.7% | Potency [6] > 46 µM | Potency [7] > 9.22 µM | Potency [8] | Potency [13] | activation [12] -10.8%

CC(=O)O[C@]1(C)N=NC2(CCCCC2)O1
inactive: Potency [1] > 11.4 µM | activity change, negative = inhibition [2] 0.791% | Potency [3] | activity change, negative = inhibition [4] 3.95% | activity, negative = inhibition [5] 16.1% | Potency [6] > 46 µM | Potency [7] > 9.22 µM | Potency [8] | Potency [13] | activation [12] 14.3%

COc1ccc(CNc2ncnc3ccc(-c4ccccc4C#N)cc23)c(OC)c1
active: Potency [3] 6.31 µM
inactive: Potency [1] > 11.4 µM | activity change, negative = inhibition [2] 13.2% | activity change, negative = inhibition [4] 8.27% | activity, negative = inhibition [5] -15% | Potency [6] > 46 µM | Potency [7] > 46 µM | Potency [8] | Potency [10]

CCCCn1cnc2c(c(CC#N)nn2-c2ccccc2)c1=N
inactive: Potency [1] > 11.4 µM | activity change, negative = inhibition [2] -12% | activity change, negative = inhibition [4] -1.01% | activity, negative = inhibition [5] -0.662% | Potency [6] > 46 µM | Potency [7] > 9.22 µM | Potency [8] | activation [12] 16.2%
active: Potency [3] 1 µM | Potency [14] 0.398 µM

N=C(N)SCC(=O)O
inactive: Potency [1] > 11.4 µM | activity change, negative = inhibition [2] -10.2% | activity change, negative = inhibition [3] -10.2% [at 2.29 µM] | activity change, negative = inhibition [4] 6.44% | activity, negative = inhibition [5] -4.57% | Potency [6] > 46 µM | Potency [7] > 9.22 µM | Potency [8] | Potency [15]

O=C(O)CCc1nc(-c2ccccc2-n2cccc2)no1
inactive: Potency [1] > 11.4 µM | activity change, negative = inhibition [2] -5.29% | activity change, negative = inhibition [3] -17.3% [at 2.29 µM] | activity change, negative = inhibition [4] 8.59% | activity, negative = inhibition [5] -0.807% | Potency [6] > 46 µM | Potency [8] | Potency [13] | Potency [10]
active: Potency [9] 2.51 µM

O=C(O)c1ccc(C(=O)c2ccccc2C(=O)O)cc1C(=O)O
inactive: Potency [1] > 11.4 µM | activity change, negative = inhibition [2] -15.3% | Potency [3] | activity change, negative = inhibition [4] 20.9% | activity, negative = inhibition [5] -1.86% | Potency [7] > 9.22 µM | Potency [8] | Potency [13]

O=C1c2ccccc2C(=O)c2c1ccc(C(=O)O)c2-c1ccc2ccccc2c1
active: Potency [3] 1.26 µM | Potency [16] 1.58 µM | Potency [15] 2.51 µM
inactive: Potency [1] > 11.4 µM | activity change, negative = inhibition [2] 1.13% | activity change, negative = inhibition [4] 16.7% | activity, negative = inhibition [5] -16.8% | Potency [6] > 46 µM | Potency [7] > 9.22 µM | Potency [13]

O=C1c2ccccc2C(=O)c2c(NC3CCCCC3)ccc(Nc3ccc(S(=O)(=O)O)cc3)c21
active: Potency [3] 1.26 µM | Potency [15] 3.98 µM
inactive: Potency [1] > 11.4 µM | activity change, negative = inhibition [2] -7.28% | activity change, negative = inhibition [4] -27.6% | activity, negative = inhibition [5] -10.9% | Potency [6] > 46 µM | Potency [7] > 9.22 µM | Potency [13]

O=C(O)c1cc(C(=O)C(=O)c2cc(C(=O)O)c(O)c3ccccc23)c2ccccc2c1O
active: Potency [16] 0.316 µM
inactive: Potency [1] > 11.4 µM | activity change, negative = inhibition [2] 22.7% | Potency [3] | activity change, negative = inhibition [4] 10.6% | activity, negative = inhibition [5] 0.955% | Potency [6] > 46 µM | Potency [7] > 9.22 µM

O=C(O)C[C@H]1OCC=C2C[N@@+]3([O-])CC[C@]45c6ccccc6N[C@@H]4[C@@H]1[C@H]2C[C@H]53
inactive: Potency [1] > 11.4 µM | activity change, negative = inhibition [2] 9.8% | activity change, negative = inhibition [3] -14.3% [at 2.29 µM] | activity change, negative = inhibition [4] 1.94% | activity, negative = inhibition [5] 3.39% | Potency [6] > 46 µM | Potency [8] | Potency [13]
